Assay outcomes from PubChem.
HT1080NT lethal: kills 2HG-producing HT-1080-NT fibrosarcoma cells; HT-1080-NT fibrosarcoma viability, CellTiter-Glo ATP luminescence, 48 h; actives 1.6% (n = 360,000); Potency, µM (top dose mostly 46.1 µM), without a hit: top-dose activity, negative = less viability, hits mostly cytotoxic;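 note: NT is the 2HG producing partner of a matched IDH1 knockdown line; potency is the fitted concentration of half-maximal effect; 0% = DMSO-treated cells and -100% = media-only wells without cells; nearly all actives have a fitted effect of over 55% in size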
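750 cells/well, RPMI + 5% FBS; 2 h settle, compound pin-transfer, 48 h at 37 degrees C. CellTiter-Glo 10 min RT, luminescence. Normalized to DMSO and media-only wells.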
12-LOX inh: ALOX12 (human) lipoxygenase inhibition; Potency, µM (doses to about 108 µM), for the others: top-dose activity change, negative = inhibition, hits mostly inhibitors; AID 1671190; P18054; actives 1.1% (n = 580,000); purified 12hLO, xylenol orange hydroperoxide absorbance; note: potency is the fitted concentration of half-maximal effect
Target sequence (P18054 whole entry, looked up): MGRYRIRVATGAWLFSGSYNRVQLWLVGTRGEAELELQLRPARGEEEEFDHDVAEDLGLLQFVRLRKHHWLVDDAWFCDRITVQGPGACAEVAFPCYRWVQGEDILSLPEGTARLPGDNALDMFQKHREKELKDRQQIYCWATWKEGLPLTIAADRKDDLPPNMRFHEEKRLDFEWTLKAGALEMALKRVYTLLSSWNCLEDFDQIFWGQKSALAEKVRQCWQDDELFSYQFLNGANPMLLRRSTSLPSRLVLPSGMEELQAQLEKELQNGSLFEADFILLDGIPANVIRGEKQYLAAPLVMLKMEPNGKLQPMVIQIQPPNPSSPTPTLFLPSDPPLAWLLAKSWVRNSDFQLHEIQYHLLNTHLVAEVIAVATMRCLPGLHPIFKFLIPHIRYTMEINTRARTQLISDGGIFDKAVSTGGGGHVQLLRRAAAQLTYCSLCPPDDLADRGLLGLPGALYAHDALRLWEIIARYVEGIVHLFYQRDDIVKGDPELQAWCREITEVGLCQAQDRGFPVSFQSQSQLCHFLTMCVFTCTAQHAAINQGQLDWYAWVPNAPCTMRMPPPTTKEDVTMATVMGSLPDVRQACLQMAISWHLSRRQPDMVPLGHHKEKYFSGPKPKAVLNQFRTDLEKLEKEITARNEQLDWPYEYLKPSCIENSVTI
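Purified human 12hLO (150 nM final) in 25 mM Hepes, 0.01% Triton X-100, pH 7.0 was preincubated 15 min at room temperature with compound. Then 40 uM arachidonic acid was added, 30 min. Hydroperoxide was read by Fe-XO absorbance ratio 573/405 nm.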
TDP1 cell CPT: growth inhibition of DT40 Tdp1-/-;hTDP1 cells with camptothecin (screen for TDP1 inhibitors); Potency, µM (top dose mostly 46.2 µM), for inactives: at the highest dose activity change, negative = growth inhibition, hits mostly inhibitors; actives 12% (n = 420,000); chicken DT40 Tdp1-/-;hTDP1 cells + 20 nM CPT, ATP luminescence, 48 h; AID 686979; note: potency is the fitted concentration of half-maximal effect; nearly all actives have a fitted effect of over 55% in size
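Chicken DT40 Tdp1-/- cells complemented with human TDP1, 400 cells/well, exposed to compounds plus 20 nM camptothecin for at least 48 h at 37 C; viability read as ATP content by CellTiter-Glo luminescence.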
DT40 TDP1 no CPT: qHTS for Inhibitors of human tyrosyl-DNA phosphodiesterase 1 (TDP1): qHTS in cells in absence of CPT; DT40 Tdp1-/- hTDP1 cells, no CPT, ATP luminescence, 48 h; Potency, µM (top dose mostly 46.2 µM), for the others: at the highest dose activity change, negative = growth inhibition, most hits filed as inhibitors; actives 15% (n = 420,000); note: potency is the fitted concentration of half-maximal effect; nearly all actives have a fitted effect of over 55% in size
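Seeded 400 DT40-hTDP1 cells/well (vehicle DMSO, no 20 nM CPT); pinned compounds; ≥48 hr at 37 °C; CellTiter-Glo luminescence as viability measure.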
IL-1B inflam inh: inhibitors of inflammasome signaling (IL-1 beta secretion) | THP-1 LPS/ATP IL-1B secretion, AlphaLISA, 16 h; active compounds read low | activity change, % at 57.5 µM | actives 4.7% (n = 360,000) | AID 743279; in the data active = activity change below about -50%; inconclusive = mostly about -30% to -49%
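Secreted IL-1B measured by AlphaLISA bead assay after 16 h compound exposure of THP-1 cells; compounds (final up to 57.5 uM) added 1 h before LPS (250 ng/mL) and ATP (1.25 mM) stimulation; lower signal means less secretion.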
HT1080 IDH1KD tx: toxicity to HT-1080 IDH1 knockdown cells (counter line); HT-1080 IDH1 knockdown viability, ATP luminescence, 48 h; actives 2% (n = 360,000); Potency, µM (titrated, usually from 46.1 µM), without a hit: at the top dose activity, negative = toxicity, hits mostly cytotoxic; AID 686971;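 note: potency is the fitted concentration of half-maximal effect; 0% = DMSO wells and -100% = cell-free medium wells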
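Cytotoxicity counter-line: IDH1KD HT-1080, 48 h, CellTiter-Glo. Curves classed by r2, magnitude and activity.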
An asterisk follows results filed as active; ? = inconclusive; nt = no result shown; [ ] = remark or other dose. Many of the other results were omitted from the sample, so hits are more common in it than they were. Unless noted, calls come from the whole dose curve; as a rule, active = well fitted curve in the direction sought with a large enough effect; inconclusive = small, poorly fitted or top-dose-only effect, or another doubt; inactive = no such curve, though single readings can be large; an effect the other way counts as inactive or inconclusive. Unless noted, % is set by controls: 0 for no effect and ±100 for the full control effect.

SMILES	HT1080NT lethal	12-LOX inh	TDP1 cell CPT	DT40 TDP1 no CPT	IL-1B inflam inh	HT1080 IDH1KD tx
CCCCc1ccc(C(=O)NCc2ccccn2)cc1	nt	52%	nt	nt	nt	nt
CCC(CC)C1C(C#N)=C(N)Oc2n[nH]c(C)c21 (stereo not drawn)	11µM*	-30%	18µM*	16µM*	-88*	11µM*
COc1ccc(NC(=O)CSc2nc3ccccc3nc2N2CCCC2)cc1	7%	26%	?	?	-19	-8%
CC(C)(C)c1ccc(C(=O)Nc2ccc(F)cc2)s1	-19%	40%	0%	15µM*	-62*	-20%
CC(=NNC(=O)c1ccncc1)c1ccccc1Cl	3%	20%	8%	7%	12	-2%
CCc1nc2c(OCC3CCCCC3)cccn2c1N(C)C(=O)c1ccc(OC)cc1	?	?	18µM*	18µM*	nt	?
CC(C)CCNC(=O)c1cc(-c2ccncc2)cn1C	nt	58%	nt	nt	nt	nt
c1ccc2c(CN3CCC[C@H]3c3nc(-c4ccc(OC5CCCCC5)nc4)no3)c[nH]c2c1	nt	7%	nt	nt	nt	nt
CCCC(=O)NC(C)c1nc2ccccc2[nH]1 (stereo not drawn)	9%	4%	1%	0%	3	12%
Cc1cccc(N2CCN(C(=O)c3noc4c3COc3ccc(C)cc3-4)CC2C)c1 (stereo not drawn)	5%	31%	?	23µM*	-3	9%
Cc1noc(C)c1-c1ccc2ncnc(NC3CC3)c2c1	nt	?	?	21µM*	nt	nt
CC(C)C(=O)N1CCN(C(=O)c2cc(C(C)C)nc3ccccc23)CC1	nt	0%	nt	nt	nt	nt
CCOc1ccccc1C1NC(=O)N(CC(=O)Nc2ccccc2C)C2=C1C(=O)OC2 (stereo not drawn)	nt	11%	nt	nt	nt	nt
COc1ccc(-c2c(C#Cc3ccsc3)c3cc(-c4cccc5[nH]ccc45)ccc3n2C)cc1	-5%	2%	?	18µM*	-15	6%
COc1cc(Nc2nc(SCC(=O)c3ccc(Br)cc3)nc3ccccc23)cc(OC)c1	nt	0%	5.2µM*	2.9µM*	nt	nt
NC(=S)NNc1cccc(Cl)c1	0%	?	16µM*	15µM*	-4	3%
Cn1ccnc1C(=O)N1CCC(N2C[C@H](O)C[C@H]2C(=O)NC2CCCCC2)CC1	nt	30%	nt	nt	nt	nt
Cn1c(=O)[nH]c(=O)c2c1nc(NCCN1CCOCC1)n2Cc1ccc(F)cc1	nt	32%	nt	nt	nt	nt
CCOC(=O)c1c(-c2ccccc2)c2cc(OC)ccc2n1CCCN(C)C	-17%	8%	?	?	-50*	-4%
O=C(O)CCC(=O)N[C@H]1CO[C@H]2[C@@H]1OC[C@@H]2n1nnnc1Oc1ccc2c(c1)OCO2	nt	-1%[176 µM]	nt	nt	nt	nt
CC(=O)Nc1ccc(S(=O)(=O)C(C#N)c2nc3ccccc3nc2N2CCN(C)CC2)cc1 (stereo not drawn)	nt	-27%	nt	nt	nt	nt
Cn1c(SCC(=O)N/N=C/C=C/c2ccccc2[N+](=O)[O-])nc2ccccc21	-9%	3%	-5%	-48%	-4	-14%
N#Cc1ccccc1CN1CCCCCNC(=O)[C@@H]2CCC[C@@H]21	nt	200%	nt	nt	nt	nt
CSC1(SC2=NCCN2)SC2(NCCN2)S1	-4%	?	10µM*	13µM*	?	?
Cc1c(C(=O)N(C)Cc2ccccc2)sc2nc(-c3ccc(F)cc3)cn12	nt	8%	?	?	nt	nt
SMILES	HT1080NT lethal	12-LOX inh	TDP1 cell CPT	DT40 TDP1 no CPT	IL-1B inflam inh	HT1080 IDH1KD tx
COc1cccc(/C=C(/C(=O)c2ccccc2)c2nc3ccccc3s2)c1	nt	-32%	nt	nt	nt	nt
C/C(=C/C(=O)O)C(=O)Nc1ccc(N2CCOCC2)cc1	nt	-12%	nt	nt	nt	nt
COc1ccc([N+](=O)[O-])c(S(=O)(=O)c2ccccc2)n1	21µM*	-160%	0.58µM*	1.6µM*	-96*	13µM*
Cc1cccc2sc(=S)[nH]c12	-15%	32µM*	?	?	22	-18%
CCOC(=O)N1CCN(C(=O)c2ccc(S(=O)(=O)Nc3ccccc3)cc2)CC1	-1%	19%	12µM*	?	37	-6%
Cn1c(/C=N/O)nc2ccccc21	1%	1%	9%	4%	0	12%
CCCc1ccc(C(=O)/C=C/c2cc(OC)c(OC)c(OC)c2)cc1	nt	-15%	nt	nt	nt	nt
COc1ccc(/C=C2\SC(=O)N(CCNC(=O)Cn3cnnn3)C2=O)cc1	8%	?	-25%	-13%	-28	-5%
CC[C@H]1OC(=O)[C@H](C)[C@@H](O[C@H]2C[C@@](C)(OC)[C@@H](O)[C@H](C)O2)[C@H](C)[C@@H](O[C@@H]2O[C@H](C)C[C@H](N(C)C)[C@H]2O)[C@](C)(O)C[C@@H](C)C(=NOCOCCOC)[C@H](C)[C@@H](O)[C@]1(C)O	nt	7%	?	7.3µM*	-14	nt
Cc1nn(-c2ccc(C(C)(C)C)cc2)c(C)c1[C@@H]1C=C[C@@H](NCc2ccco2)C1	nt	-13%[176 µM]	nt	nt	nt	nt
Cc1ccc(-c2noc(CCC(=O)NCCCN3CCN(c4ccc(F)cc4)CC3)n2)cc1	23µM*	0%	6.5µM*	7.3µM*	-68*	-12%[9.24 µM]
COc1ccccc1NC(=O)Nc1nc(CC(=O)N2CCN(c3ccccc3)CC2)cs1	-21%	?	16µM*	?	?	-19%
COC(=O)c1ccc(NC(=O)c2nc(S(=O)(=O)Cc3ccccc3F)ncc2Cl)cc1	nt	nt	0.71µM*	0.89µM*	nt	nt
c1ccc2c(c1)[nH]c1c(N3CCCC3)ncnc12	-12%	14%	5.8µM*	5.2µM*	-6	-11%
COc1ccc(CC(=O)Nc2ccc(-c3cn4ccc(C)cc4n3)cc2)cc1	15µM*	0%	5.8µM*	5.2µM*	-7	?
